Test results published in PubChem BioAssay (EPA / NIEHS).
Results filed as inconclusive are left out. Active and inactive are the calls of the source. The calls were made as follows: active = hit-call score of the fitted dose curve at least 0.9, where 1 is the maximum; inconclusive = response in the unintended direction; inactive = score below 0.9.

Experiment: ATG_XTT_Cytotoxicity: Cytotoxicity Assessment in the Attagene TRANS-FACTORIAL HepG2 Assay (AID 2283584)
Method in brief: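 HepG2 human liver cells, transiently transfected with multiple GAL4-UAS reporter units, were dosed and read at 24 h by XTT as cell number. Loss of signal was fitted relative to DMSO negative control baseline.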
With `CCCCCCCCCC(C)=O` the outcome was “inactive”.
For `Cc1c(C(=O)c2c[nH]n(C)c2=O)ccc(S(C)(=O)=O)c1C1=NOCC1`, the outcome was “inactive”.
With `CCCc1ccc(O)c(OC)c1` the outcome was “inactive”.
With `CC(=O)OC(C)c1ccccc1` (stereo not given) the outcome was “inactive”.
For `CC(C)(O)Cc1ccccc1`, the outcome was “inactive”.
With `O=C(Oc1ccccc1)c1ccccc1C(=O)Oc1ccccc1` the outcome was “inactive”.
In the case of `C=C(C)C(=O)OCCCCCCCCCCCC`, the outcome is reported as “inactive”.
With `Nc1ccnc(=O)[nH]1` the outcome was “inactive”.
With `CC(CCC(=O)O)(c1ccc(O)cc1)c1ccc(O)cc1` the outcome was “inactive”.
In the case of `CC(C)(C)C1CCC(=O)CC1`, the outcome is reported as “inactive”.
With `CCCCCOC(=O)CCCCC` the outcome was “inactive”.
In the case of `C=Cc1ccc(OC(C)=O)cc1`, the outcome is reported as “inactive”.
For `CCCCC1CCC(=O)O1` (stereo not given), the outcome was “inactive”.
With `O=C(C=Cc1ccccc1)OCCc1ccccc1` the outcome was “inactive”.
With `O=C(Cl)c1ccc(C(=O)Cl)cc1` the outcome was “inactive”.
With `CCOC(=O)C1=NOC(c2ccccc2)(c2ccccc2)C1` the outcome was “inactive”.
For `O=C(Cl)c1c(Cl)c(Cl)c(C(=O)Cl)c(Cl)c1Cl`, the outcome was “inactive”.
For `CC1=C(O)C(=O)C(C)O1` (stereo not given), the outcome was “inactive”.
In the case of `CCCC/C=C/C=C\C=O`, the outcome is reported as “inactive”.
For `O=C(OCCc1ccccc1)c1ccccc1`, the outcome was “inactive”.
In the case of `CC(=O)OCC=C(C)C`, the outcome is reported as “inactive”.
For `O=C(O[C@@H]1Cc2c(O)cc(O)cc2O[C@@H]1c1cc(O)c(O)c(O)c1)c1cc(O)c(O)c(O)c1`, the outcome was “inactive”.
With `CCCCOCCOC(=O)COc1ccc(Cl)cc1Cl` the outcome was “inactive”.
In the case of `CC1(C)CCC[C@]2(C)[C@H]3CC(=O)O[C@]3(C)CC[C@@H]12`, the outcome is reported as “inactive”.
For `CCC1COC(=O)O1` (stereo not given), the outcome was “inactive”.
With `CN(C)Cc1cc(CN(C)C)c(O)c(CN(C)C)c1` the outcome was “inactive”.
In the case of `CCCCCCCCCCCCCC(=O)OC(C)C`, the outcome is reported as “inactive”.
With `CO[Si](CCCS)(OC)OC` the outcome was “inactive”.
In the case of `CC(C)c1ccc(O)c(C(C)C)c1`, the outcome is reported as “inactive”.
With `C=C(C)C1CC=C(C)C(OC(C)=O)C1` (stereo not given) the outcome was “inactive”.
For `C=CCCCCCCCCO`, the outcome was “inactive”.
With `N#Cc1ccc(C2CCCc3cncn32)cc1` (stereo not given) the outcome was “inactive”.
With `CCCCCCOc1ccc(N)cc1` the outcome was “inactive”.
In the case of `Clc1cc(Cl)c(Cl)c(Cl)c1Cl`, the outcome is reported as “inactive”.
In the case of `COCC(=O)O`, the outcome is reported as “inactive”.
For `C=CCNCC=C`, the outcome was “inactive”.
With `CC(C)C(=O)OCCOc1ccccc1` the outcome was “inactive”.
With `CC(=O)OC1CCCCC1C(C)(C)C` (stereo not given) the outcome was “inactive”.
For `CCCCOCC(C)O` (stereo not given), the outcome was “inactive”.
In the case of `CC1(C)[C@@H]2CC[C@@]1(C)C(=O)C2`, the outcome is reported as “inactive”.
